In PubChem BioAssay (NCI) one finds growth inhibition data, which are given here for 39 molecules.

Where “and” joins values, the source holds several entries; their conditions need not be identical. Equal entries are not always repeated. The panel holds about 79,000 compounds, 15% with a hit somewhere; the sample as a whole holds those more often. Unmarked numbers belong to inactive results. Calls of active or inactive are those of the source. Rule as the data show it: active = growth inhibition above about 70%; inactive = the rest.

The nature of assay [1]: NCI Yeast Anticancer Drug Screen. Data for the rad50 strain (AID 155).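 Also: 0% = growth of vehicle-only cultures of the same strain.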 Particulars: S. cerevisiae rad50 strain growth inhibition, active compounds read high; at 50.0 µM unless noted. In short, it runs like this: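 Genetically altered yeast (DNA repair pathway); compound treatment; growth inhibition vs vehicle ctrl.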
Assay [2] can be described thus: NCI Yeast Anticancer Drug Screen. Data for the mec2-1 strain (AID 157). Particulars: S. cerevisiae mec2-1 strain, active compounds read high; at 50.0 µM unless noted. The method in brief: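 Vehicle-treated cultures served as reference for growth inhibition of compound-exposed mec2-1 yeast.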
The nature of assay [3]: NCI Yeast Anticancer Drug Screen. Data for the sgs1 mgt1 strain (AID 161).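 Also: 0% = growth of cultures given vehicle only.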 Particulars: S. cerevisiae sgs1 mgt1 strain, active compounds read high; at 50.0 µM unless noted. The method in brief:
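Read-out: growth inhibition vs vehicle controls. Cells: mutant yeast strain deficient in DNA damage repair.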

The nature of assay [4]: NCI Yeast Anticancer Drug Screen. Data for the cln2 rad14 strain (AID 165).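 Also: 0% = growth equal to vehicle treated cultures.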 Particulars: S. cerevisiae cln2 rad14 strain, active compounds read high; at 50.0 µM unless noted. In short, it runs like this:
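Each compound was tested on cln2 rad14 yeast. Inhibition of growth was calculated against vehicle-exposed controls.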

Assay [5] in a line: NCI Yeast Anticancer Drug Screen. Data for the bub3 strain (AID 167). Particulars: S. cerevisiae bub3 mutant strain, active compounds read high; at 50.0 µM unless noted. In short, it runs like this: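 Yeast carrying a defined mutation is treated with each compound, and growth is compared with that of vehicle-exposed cells to give inhibition.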
The nature of assay [6]: NCI Yeast Anticancer Drug Screen. Data for the mlh1 rad18 strain (AID 175). Particulars: S. cerevisiae mlh1 rad18 strain growth inhibition, active compounds read high; at 50.0 µM unless noted. In short, it runs like this:
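Vehicle-treated cultures served as the reference for growth inhibition in a yeast strain carrying DNA damage repair alterations exposed to each compound.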

As for `O=C(OC1c2cccc3cccc(c23)C1O)c1ccccc1` (centres undefined), the growth inhibition in assay [1] is 8.2%; in assay [2], -2.45%; in assay [3], 1.55%; in assay [4], 2.65%; in assay [5], 5.85%; in assay [6], 1.75%.

As to `S=c1[nH]nc2scnn12`, the growth inhibition in assay [1] was -2.85%; in assay [2], 3.55%; in assay [3], 4.25%; in assay [4], -45.5%; in assay [5] it was 7.4%; in assay [6] it was -9.3%.

On to `CO/C(=N\N=C\c1ccc(Cl)cc1Cl)c1ccncc1`, for which the growth inhibition in assay [1] is -25.9%; in assay [2], -40.4%; in assay [3], -53%; in assay [4], -23.4%; in assay [5] it was -27.8%; in assay [6] it was -54.6%.

In the case of `O=Cc1ccc(OC(=O)Nc2ccc([N+](=O)[O-])cc2)cc1`, the growth inhibition in assay [1] is 2.65%; in assay [2] it was 45%; in assay [3], 33.4%; in assay [4], -2.7%; in assay [5], 46.6%; in assay [6], 47.4%.

Take `Cc1cn(C2CC3C(COC(c4ccccc4)N3O)O2)c(=O)[nH]c1=O` (centres undefined): the growth inhibition in assay [1] is 0.1%; in assay [2] it was -8.65%; in assay [3], 21.2%; in assay [4], 2.7%; in assay [5] it was -2.95%; in assay [6], 7.15%.

On to `C=C1c2nc3ccccc3n2C=C(c2ccc(C)cc2)N1c1ccc(C)cc1`, for which the growth inhibition was 24.6% in assay [1]; 18% in assay [2]; 16.2% in assay [3]; 25% in assay [4]; 11.2% in assay [5]; 29.8% in assay [6].

With `COc1cc(C)c(O)c(C(=O)O)c1`, the growth inhibition is -3.7% in assay [1]; -7.65% in assay [2]; 2.25% in assay [3]; 0.05% in assay [4]; -1.45% in assay [5]; -4.25% in assay [6].

Take `CCn1c(CCCc2nc3c([nH]2)c(=O)n(C)c(=O)n3C)nc2c1c(=O)n(C)c(=O)n2C`: the growth inhibition in assay [1] is 6.65%; in assay [2] it was -38.8%; in assay [3], -45.1%; in assay [4] it was 33.2%; in assay [5], -40.7%; in assay [6], -15.3%.

For `CCOC(=O)c1sc(SC)nc1NC(=O)c1ccccc1`, the growth inhibition is -18.4% in assay [1]; -9% in assay [2]; -5.45% in assay [3]; 3.2% in assay [4]; -3.4% in assay [5]; -33.2% in assay [6].

With `O=C(O)c1ccc(Nc2c3ccccc3nc3ccccc23)cc1`, the growth inhibition in assay [1] is 49%; in assay [2], 11.6%; in assay [3], 37.3%; in assay [4], 17.2%; in assay [5], 26.8%; in assay [6] it was 24.6%.

For the molecule `C(/C=C/c1ccccc1)=Nc1ccc(SSc2ccc(N=C/C=C/c3ccccc3)cc2)cc1`, the growth inhibition in assay [1] is 38.2%; in assay [2] it was 6.25%; in assay [3], 4.65%; in assay [4], -13%; in assay [5], -3.05%; in assay [6], 27.9%.

On to `CCOC(Nc1cc(Cl)cc(Cl)c1)C(=O)c1ccccc1` (centres undefined), for which the growth inhibition in assay [1] is -1.9%; in assay [2], -0.7%; in assay [3], -9.8%; in assay [4] it was -3.05%; in assay [5] it was 4.05%; in assay [6], -5.65%.

Consider `Cc1cc(C)nc(NS(=O)(=O)c2ccc(NC(=O)c3ccc(Cl)c4c(Nc5ccc(S(=O)(=O)N=C(N)N)cc5)c5ccccc5nc34)cc2)n1`, for which the growth inhibition in assay [1] was 28%; in assay [2], 27%; in assay [3], 20.1%; in assay [4] it was 29.7%; in assay [5], 23.2%; in assay [6], 31.4%.

Turning to `C=CCN(CC=C)C(=O)Nc1cccc(C)c1`, the growth inhibition is -27.2% in assay [1]; -43.9% in assay [2]; 1.3% in assay [3]; -3.15% in assay [4]; -2.6% in assay [5]; -21% in assay [6].

Regarding `NC(=O)OCCOC(N)=O`, the growth inhibition in assay [1] is 7.5%; in assay [2], 1%; in assay [3] it was -31.9%; in assay [4] it was -9.95%; in assay [5], 15.8%; in assay [6], 2.55%.

In the case of `O=C(O)c1cscc1Cc1cccs1`, the growth inhibition is 0.05% in assay [1]; -13.7% in assay [2]; -43.6% in assay [3]; -30.6% in assay [4]; -76% in assay [5]; 13.7% in assay [6].

Take `CC(=O)OCCN(CCOC(C)=O)CCOC(C)=O`: the growth inhibition in assay [1] was -8.4%; in assay [2], -3.5%; in assay [3] it was -3.4%; in assay [4] it was -52.3%; in assay [5], -3.4%; in assay [6] it was 18.5%.

As for `Cc1ccc(O)c(C=NCCN=Cc2cc(C)ccc2O)c1.[Zn]`, the growth inhibition was -14.4% in assay [1]; 8.6% in assay [2]; 0.05% in assay [3]; -13% in assay [4]; -43.1% in assay [5]; -32.4% in assay [6].

On to `c1ccc(-c2cnoc2-c2ccccc2)cc1`, for which the growth inhibition in assay [1] was 14%; in assay [2], 17.6%; in assay [3], 7.15%; in assay [4], -19.8%; in assay [5] it was -18.7%; in assay [6] it was 8.3%.

Take `O=I(=O)c1ccccc1`: the growth inhibition in assay [1] was 3.95%; in assay [2], 9.7%; in assay [3], 17.5%; in assay [4], 26.6%; in assay [5], 20.1%; in assay [6], 17.9%.

Regarding `Nn1c(NNC(=O)C(=O)Nc2cc(Cl)c(Cl)cc2Cl)n[nH]c1=S`, the growth inhibition in assay [1] was -6.05%; in assay [2] it was -16.1%; in assay [3] it was -6.45%; in assay [4], 23.8%; in assay [5], 19.2%; in assay [6], 1.4%.

Regarding `CCCNC(=O)Oc1ccccc1C(=O)NCO`, the growth inhibition was -3.5% in assay [1]; 0.4% in assay [2]; -9.35% in assay [3]; -14.1% in assay [4]; 16.8% in assay [5]; -6.4% in assay [6].

For the molecule `Cc1ccc(S(=O)(=O)c2ccccc2)cc1`, the growth inhibition was -18.4% and 23.4% in assay [1]; -15.6% and -0.95% in assay [2]; -22.5% and 23% in assay [3]; 2.4% and 1.35% in assay [4]; -5.35% and 3.1% in assay [5]; -43.6% and 16.6% in assay [6].

As for `CC(=O)C1=CCCCC1`, the growth inhibition in assay [1] is 6.1%; in assay [2], -2.8%; in assay [3] it was -3.3%; in assay [4], 11.7%; in assay [5] it was 14.7%; in assay [6], -7.8%.

As for `CC12Nc3ccccc3N1C(=O)c1ccccc12` (centres undefined), the growth inhibition in assay [1] was 15.7%; in assay [2], 6.15%; in assay [3], -34.8%; in assay [4], 1.95%; in assay [5], -1%; in assay [6], -0.5%.

Regarding `CCOc1cc(OCC)c2c(c1)C(=O)OC2=O`, the growth inhibition is 4.15% in assay [1]; -3.8% in assay [2]; 10% in assay [3]; 4.05% in assay [4]; -34.4% in assay [5]; -10.2% in assay [6].

`C(CCCC1CO1)CCC1CO1` (centres undefined): the growth inhibition is 24.5% in assay [1]; 18.3% in assay [2]; 17.7% in assay [3]; -36.5% in assay [4]; 11.1% in assay [5]; 7.65% in assay [6].

Turning to `CN(C)CCNC(=O)Cn1ccc(=O)c2ccc([N+](=O)[O-])cc21`, the growth inhibition in assay [1] is 11.9%; in assay [2] it was 6.55%; in assay [3] it was 20.6%; in assay [4], 20.8%; in assay [5] it was -5.85%; in assay [6], -39.5%.

Consider `CC(=O)Nc1ccc(-c2nnc(SCC(=O)Nc3cccc([N+](=O)[O-])c3)o2)cc1`, for which the growth inhibition was -2% in assay [1]; 5.15% in assay [2]; 15.6% in assay [3]; -17.5% in assay [4]; -10.7% in assay [5]; 0.4% in assay [6].

Consider `CCCCCCCCCCCCCCCCC(C(=O)O)C(O)(CC(=O)O)C(=O)O` (centres undefined), for which the growth inhibition in assay [1] was 2.8% and 41.7%; in assay [2], -14.7% and 16.6%; in assay [3], 14.5% and 43.4%; in assay [4], -10.7% and 16.6%; in assay [5], -7.9% and 33.4%; in assay [6], 7.25% and 31.6%.

As to `O=[N+]([O-])c1cc(C(Nc2nncs2)Nc2nncs2)ccc1Cl`, the growth inhibition in assay [1] is 12.6%; in assay [2] it was 8.25%; in assay [3], 43.9%; in assay [4] it was 11%; in assay [5], 2.5%; in assay [6], 46.6%.

Turning to `CCN(CC)CCOC(=O)c1ccc(NC(=O)OCCOCCOC(=O)Nc2ccc(C(=O)OCCN(CC)CC)cc2)cc1`, the growth inhibition in assay [1] was -1.8%; in assay [2] it was -4.3%; in assay [3], 9.25%; in assay [4], -1.1%; in assay [5], -3.1%; in assay [6], 14.7%.

Consider `CC1Cc2c(n[nH]c2CC2CC(=O)NC(=O)C2)C(C)C1` (centres undefined), for which the growth inhibition in assay [1] is 8.6%; in assay [2], -2.35%; in assay [3], 4%; in assay [4] it was -15.7%; in assay [5] it was 29.4%; in assay [6], 17.8%.

With `COc1ccc2c(c1)CCC1=C2CCC2(C)C1=CCS2(=O)=O` (centres undefined), the growth inhibition in assay [1] was 3.85%; in assay [2], -5.6%; in assay [3], -7.9%; in assay [4] it was 22.6%; in assay [5] it was 8.45%; in assay [6], -1.9%.

On to `CCCCC(/C=C(\C(C)=O)C(=O)OCC)CC` (centres undefined), for which the growth inhibition in assay [1] is -5.95%; in assay [2], -39.1%; in assay [3], -28.1%; in assay [4], -10.5%; in assay [5], -37%; in assay [6], -40.6%.

As for `C/C=C\c1noc2c1C(=O)OC(C)C2` (centres undefined), the growth inhibition is 49.4% in assay [1]; 23.4% in assay [2]; 40.4% in assay [3]; 14.2% in assay [4]; 22.4% in assay [5]; 17.6% in assay [6].

Turning to `CCCCCOC(=O)C#CC(=O)OCCCCC`, the growth inhibition in assay [1] is 99.8% (active); in assay [2] it was 99.8% (active); in assay [3], 99.7% (active); in assay [4] it was 99.4% (active); in assay [5] it was 99.8% (active); in assay [6], 99.7% (active).

For `O=C(O)CS(=O)c1ccc2c3c(cccc13)C(=O)c1ccccc1-2` (centres undefined), the growth inhibition in assay [1] was 14.7%; in assay [2], -12.5%; in assay [3], -38.5%; in assay [4], -0.05%; in assay [5] it was -30.8%; in assay [6] it was 1.7%.

In the case of `CN(C)CCS(=O)(=O)c1ccc(Cl)cc1`, the growth inhibition in assay [1] is 38.9%; in assay [2], 14.6%; in assay [3], 14.4%; in assay [4] it was 16.5%; in assay [5] it was 9.85%; in assay [6] it was 20.6%.
